# Measured values reported in PubChem BioAssay AID1035 (National Center for Advancing Translational Sciences (NCATS), 2008).
# Unmarked numbers belong to inactive results. The source made the active and inactive calls. No rule for the calls is given here.
# Test: HDAC Secondary Assay for qHTS Assay for Epigenetic Modulators
# Conditions: HeLa nuclear extract HDAC activity, fluorogenic substrate, 20 min; at 48 µM; active compounds read low
# Source text: NIH Molecular Libraries Screening Centers Network [MLSCN] NIH Chemical Genomics Center [NCGC] MLSCN Grant: 1 X01 MH079860-01 Assay Provider: Elisabeth D. Martinez, University of Texas SW Medical Center NCGC Assay Overview: This secondary assay characterizes selected actives identified in the qHTS of the Locus Derepression (LDR) assay (PubChem AID 597). The LDR assay detects the derepression of a GFP reporter that is stably integrated in a region of the genome of murine c127i mammary cells that is presumably silenced. Compounds that cause derepression of the locus to express GFP are identified by enumerating GFP positive cells using a laser-scanning microplate cytometer. Selected LDR actives were assayed for inhibition of histone deacetylase (HDAC) activity in HeLa nuclear extracts using a HDAC fluorometric kit (AK-500, Biomol International LP). This assay uses a substrate containing an acetylated lysine side chain that is deacetylated by HDAC enzymatic activity to generate a fluorophore.
# NCGC Assay Protocol Summary HeLa nuclear extracts and acetylated profluorescent substrate were incubated with vehicle, 0.5 uM TSA, or 48 uM indicated LDR compound for 20 min at ambient temperature and fluorescence was measured. Background-subtracted activity was expressed as a percent of uninhibited extract. Tests were performed in 25 uL volume in 384-well black plates using the HDAC assay kit AK-500 (Biomol International LP). For further details, see R.L. Johnson, W. Huang, A. Jadhav, C.P. Austin, J. Inglese, E.D. Martinez, A Quantitative High-Throughput Screen Identifies Potential Epigenetic Modulators of Gene Expression, Analytical Biochemistry (2007), doi: 10.1016/j.ab.2007.12.028
row,SMILES,remaining HDAC activity
1,CC(C)C(=O)NC(c1ccc(N(C)C)cc1)c1ccc2cccnc2c1O (stereo not drawn),99%
2,CN(C)C(=O)CSc1cccc2cccnc12,111%
3,O=C(CSc1cccc2cccnc12)N1CCCC1,120%
4,CN1C(=S)SC(c2ccccc2)N(C)C1c1ccccc1 (stereo not drawn),107%
5,CCN(CC)c1ccc2cc(-c3nc4ccccc4[nH]3)c(=O)oc2c1,112%
6,CC(C)C(=O)NC(c1ccco1)c1cc([N+](=O)[O-])c2cccnc2c1O (stereo not drawn),112%
7,O=Nc1ccc(O)c2ncccc12,84%
8,COc1ccc(C(NC(=O)C(C)C)c2ccc3cccnc3c2O)cc1 (stereo not drawn),106%
9,CC(/C=C/C(=O)NO)=C\[C@@H](C)C(=O)c1ccc(N(C)C)cc1,1% (active)
10,O=C(CSc1cccc2cccnc12)NCc1ccccc1,96%
11,CC(C)C(=O)NC(c1ccco1)c1ccc2cccnc2c1O (stereo not drawn),108%
12,CCN1CSC(=S)N(CC)C1,103%
13,CN1CCN(Cc2cc(Cl)c3cccnc3c2O)CC1,109%
